# Results from PMC7862700, “An all-to-all approach to the identification of sequence-specific readers for epigenetic DNA modifications on cytosine”.
# Key:
# Assay in all cases: DAPPL (digital affinity profiling via proximity ligation, sequencing); 10 mM Tris-HCl pH 7.5, 50 mM NaCl, 1 mM DTT, 4% glycerol, room temperature, 30 min; GST-TFs on glutathione beads, 16-mer random dsDNA library, 0.1% formaldehyde crosslink after washing; high values mean tight binding
# FLI1 = target: T1, FLI1 (Homo sapiens, UniProt Q01543 1-452); details: protein: recombinant; tags: N-terminal GST; dsDNA, one strand shown
# T1 sequence: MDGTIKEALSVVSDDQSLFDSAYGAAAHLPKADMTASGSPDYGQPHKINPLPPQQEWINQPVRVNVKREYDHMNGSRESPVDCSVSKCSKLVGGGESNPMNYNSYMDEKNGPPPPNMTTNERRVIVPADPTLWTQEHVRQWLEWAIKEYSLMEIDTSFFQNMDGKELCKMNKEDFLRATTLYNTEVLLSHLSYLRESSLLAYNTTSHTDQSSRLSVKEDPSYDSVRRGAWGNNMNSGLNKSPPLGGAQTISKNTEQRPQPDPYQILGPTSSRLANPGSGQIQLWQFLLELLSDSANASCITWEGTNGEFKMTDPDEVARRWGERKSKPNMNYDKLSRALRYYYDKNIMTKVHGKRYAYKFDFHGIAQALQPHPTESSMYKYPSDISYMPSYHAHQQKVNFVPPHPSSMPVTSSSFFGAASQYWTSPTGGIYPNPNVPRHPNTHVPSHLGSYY
# Outline: (§1)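 Yeast served to express human transcription factors as GST fusions, which were then captured on glutathione beads and labelled with DNA barcodes. Pooled with a tag-only sample, they were incubated with 200 nmole of a 16-mer random double-stranded DNA library for 30 min at room temperature in Tris/NaCl/DTT/glycerol buffer, washed, crosslinked with 0.1% formaldehyde, ligated by proximity, amplified by PCR and sequenced. Dividing each hexamer's read frequency for a factor by its frequency for the tag-only sample gives the binding signal.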
# ELK1 = target: T2, ELK1 (Homo sapiens, UniProt P19419 1-428); details: protein: recombinant; tags: N-terminal GST; dsDNA, one strand shown
# T2 sequence: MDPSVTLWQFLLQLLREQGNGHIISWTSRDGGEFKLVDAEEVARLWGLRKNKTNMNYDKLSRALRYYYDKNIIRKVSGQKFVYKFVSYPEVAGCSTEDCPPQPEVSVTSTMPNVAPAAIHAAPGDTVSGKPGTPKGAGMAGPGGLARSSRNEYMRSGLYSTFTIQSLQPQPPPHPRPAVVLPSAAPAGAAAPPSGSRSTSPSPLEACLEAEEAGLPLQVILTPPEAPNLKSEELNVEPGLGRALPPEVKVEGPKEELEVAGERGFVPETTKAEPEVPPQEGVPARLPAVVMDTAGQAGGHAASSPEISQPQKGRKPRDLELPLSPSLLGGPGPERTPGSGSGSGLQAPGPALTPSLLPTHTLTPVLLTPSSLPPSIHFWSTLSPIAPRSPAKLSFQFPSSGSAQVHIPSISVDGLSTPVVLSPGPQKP
# Outline: as §1
# GABPA = target: T3, GABPA (Homo sapiens, UniProt Q06546 1-454); details: protein: recombinant; tags: N-terminal GST; dsDNA, one strand shown
# T3 sequence: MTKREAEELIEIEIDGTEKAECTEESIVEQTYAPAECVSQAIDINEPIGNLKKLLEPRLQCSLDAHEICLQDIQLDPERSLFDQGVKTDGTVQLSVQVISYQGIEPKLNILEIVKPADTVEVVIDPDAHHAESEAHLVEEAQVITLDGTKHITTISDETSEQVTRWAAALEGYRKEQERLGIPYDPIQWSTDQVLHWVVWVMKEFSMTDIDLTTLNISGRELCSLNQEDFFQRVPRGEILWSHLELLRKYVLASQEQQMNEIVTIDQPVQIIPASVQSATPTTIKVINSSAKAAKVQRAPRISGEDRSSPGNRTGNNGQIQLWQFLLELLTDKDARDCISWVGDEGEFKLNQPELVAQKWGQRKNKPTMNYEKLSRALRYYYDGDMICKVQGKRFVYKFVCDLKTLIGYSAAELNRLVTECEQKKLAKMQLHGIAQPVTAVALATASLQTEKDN
# Outline: as §1
# ERG = target: T4, ERG (Homo sapiens, UniProt P11308 1-479); details: protein: recombinant; tags: N-terminal GST; dsDNA, one strand shown
# T4 sequence: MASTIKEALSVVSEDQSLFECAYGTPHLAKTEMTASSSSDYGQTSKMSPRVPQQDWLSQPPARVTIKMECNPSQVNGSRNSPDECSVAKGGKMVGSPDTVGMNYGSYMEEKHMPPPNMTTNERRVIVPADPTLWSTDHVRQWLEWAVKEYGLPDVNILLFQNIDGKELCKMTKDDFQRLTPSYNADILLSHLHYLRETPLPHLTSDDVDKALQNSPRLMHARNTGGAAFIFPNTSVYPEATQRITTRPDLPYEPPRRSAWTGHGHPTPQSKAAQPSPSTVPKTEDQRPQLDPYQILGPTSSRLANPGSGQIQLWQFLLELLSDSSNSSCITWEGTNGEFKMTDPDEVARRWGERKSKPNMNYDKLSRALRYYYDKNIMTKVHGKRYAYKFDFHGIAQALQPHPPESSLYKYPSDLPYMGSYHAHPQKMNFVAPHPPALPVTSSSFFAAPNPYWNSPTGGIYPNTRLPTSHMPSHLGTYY
# Outline: as §1
# ELF1 = ELF1 (Homo sapiens, UniProt P32519 1-619); details: protein: recombinant; tags: N-terminal GST; dsDNA, one strand shown
# Outline: as §1
# EHF = target: T5, EHF (Homo sapiens, UniProt Q9NZC4 1-300); details: protein: recombinant; tags: N-terminal GST; dsDNA, one strand shown
# T5 sequence: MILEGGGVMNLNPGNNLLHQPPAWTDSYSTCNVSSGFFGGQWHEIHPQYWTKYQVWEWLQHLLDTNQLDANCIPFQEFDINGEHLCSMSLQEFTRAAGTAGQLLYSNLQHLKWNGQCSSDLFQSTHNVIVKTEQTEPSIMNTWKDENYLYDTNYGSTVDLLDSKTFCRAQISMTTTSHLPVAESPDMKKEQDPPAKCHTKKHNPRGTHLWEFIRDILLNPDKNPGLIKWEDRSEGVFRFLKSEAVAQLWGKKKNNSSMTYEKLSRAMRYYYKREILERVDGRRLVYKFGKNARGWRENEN
# Outline: as §1
# SPI1 = SPI1 (Homo sapiens, UniProt P17947 1-270); details: protein: recombinant; tags: N-terminal GST; dsDNA, one strand shown
# Outline: as §1
# SPIB = SPIB (Homo sapiens, UniProt Q01892 1-262); details: protein: recombinant; tags: N-terminal GST; dsDNA, one strand shown
# Outline: as §1
# ELK3 = target: T6, ELK3 (Homo sapiens, UniProt P41970 1-407); details: protein: recombinant; tags: N-terminal GST; dsDNA, one strand shown
# T6 sequence: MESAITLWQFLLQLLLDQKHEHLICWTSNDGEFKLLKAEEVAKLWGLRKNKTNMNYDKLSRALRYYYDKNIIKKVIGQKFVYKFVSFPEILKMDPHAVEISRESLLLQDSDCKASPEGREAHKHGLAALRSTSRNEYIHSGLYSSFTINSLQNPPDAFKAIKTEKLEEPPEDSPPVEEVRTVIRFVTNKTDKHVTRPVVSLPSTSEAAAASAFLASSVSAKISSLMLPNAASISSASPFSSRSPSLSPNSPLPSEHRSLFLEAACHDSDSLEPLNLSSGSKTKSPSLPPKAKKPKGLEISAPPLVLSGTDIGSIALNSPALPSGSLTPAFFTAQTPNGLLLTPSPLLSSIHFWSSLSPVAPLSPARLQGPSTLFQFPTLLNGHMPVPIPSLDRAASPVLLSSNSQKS
# Outline: as §1
# FEV = target: T7, FEV (Homo sapiens, UniProt Q99581 1-238); details: protein: recombinant; tags: N-terminal GST; dsDNA, one strand shown
# T7 sequence: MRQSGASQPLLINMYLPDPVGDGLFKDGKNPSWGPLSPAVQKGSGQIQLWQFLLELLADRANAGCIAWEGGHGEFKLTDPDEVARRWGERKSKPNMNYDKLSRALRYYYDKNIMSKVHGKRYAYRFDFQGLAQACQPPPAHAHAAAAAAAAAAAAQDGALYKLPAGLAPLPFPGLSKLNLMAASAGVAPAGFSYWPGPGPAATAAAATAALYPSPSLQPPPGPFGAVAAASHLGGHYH
# Outline: as §1
# ETV5 = ETV5 (Homo sapiens, UniProt P41161 1-510); details: protein: recombinant; tags: N-terminal GST; dsDNA, one strand shown
# Outline: as §1
# HSF1 = HSF1 (Homo sapiens, UniProt Q00613 1-529); details: protein: recombinant; tags: N-terminal GST; chain copies: 3; dsDNA, one strand shown
# Outline: as §1
# SPIC = target: T8, SPIC (Homo sapiens, UniProt Q8N5J4 1-248); details: protein: recombinant; tags: N-terminal GST; dsDNA, one strand shown
# T8 sequence: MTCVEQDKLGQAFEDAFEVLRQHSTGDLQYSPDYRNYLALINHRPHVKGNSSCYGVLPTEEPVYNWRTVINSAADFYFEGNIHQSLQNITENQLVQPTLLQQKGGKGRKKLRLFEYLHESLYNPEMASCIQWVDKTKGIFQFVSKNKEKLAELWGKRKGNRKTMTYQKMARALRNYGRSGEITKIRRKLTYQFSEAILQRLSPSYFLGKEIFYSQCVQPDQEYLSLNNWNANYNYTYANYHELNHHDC
# Outline: as §1
# ELF4 = ELF4 (Homo sapiens, UniProt Q99607 1-663); details: protein: recombinant; tags: N-terminal GST; dsDNA, one strand shown
# Outline: as §1
# ELK4 = target: T9, ELK4 (Homo sapiens, UniProt P28324-2 1-405); details: protein: recombinant; tags: N-terminal GST; dsDNA, one strand shown
# T9 sequence: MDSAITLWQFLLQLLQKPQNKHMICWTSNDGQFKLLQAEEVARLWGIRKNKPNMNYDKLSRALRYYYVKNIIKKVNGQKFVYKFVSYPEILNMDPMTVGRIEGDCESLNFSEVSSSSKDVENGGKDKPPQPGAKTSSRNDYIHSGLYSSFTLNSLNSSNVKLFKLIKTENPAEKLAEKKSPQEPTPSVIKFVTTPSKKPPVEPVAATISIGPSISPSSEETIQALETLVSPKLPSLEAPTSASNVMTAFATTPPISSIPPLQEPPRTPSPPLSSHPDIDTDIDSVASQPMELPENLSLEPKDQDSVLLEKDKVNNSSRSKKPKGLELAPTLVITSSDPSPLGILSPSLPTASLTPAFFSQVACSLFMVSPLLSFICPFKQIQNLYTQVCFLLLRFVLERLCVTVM
# Outline: as §1
# ETV2 = target: T10, ETV2 (Homo sapiens, UniProt O00321 1-342); details: protein: recombinant; tags: N-terminal GST; dsDNA, one strand shown
# T10 sequence: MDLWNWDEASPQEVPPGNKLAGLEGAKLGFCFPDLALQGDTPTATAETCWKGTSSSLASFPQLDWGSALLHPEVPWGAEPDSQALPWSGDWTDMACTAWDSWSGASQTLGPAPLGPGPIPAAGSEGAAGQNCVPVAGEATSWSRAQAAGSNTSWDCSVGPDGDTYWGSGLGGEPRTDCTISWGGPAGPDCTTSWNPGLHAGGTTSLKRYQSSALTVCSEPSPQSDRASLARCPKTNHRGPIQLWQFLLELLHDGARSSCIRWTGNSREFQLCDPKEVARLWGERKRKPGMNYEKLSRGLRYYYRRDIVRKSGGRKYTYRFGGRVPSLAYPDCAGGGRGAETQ
# Outline: as §1
# ELF3 = target: T11, ELF3 (Homo sapiens, UniProt P78545 1-371); details: protein: recombinant; tags: N-terminal GST; dsDNA, one strand shown
# T11 sequence: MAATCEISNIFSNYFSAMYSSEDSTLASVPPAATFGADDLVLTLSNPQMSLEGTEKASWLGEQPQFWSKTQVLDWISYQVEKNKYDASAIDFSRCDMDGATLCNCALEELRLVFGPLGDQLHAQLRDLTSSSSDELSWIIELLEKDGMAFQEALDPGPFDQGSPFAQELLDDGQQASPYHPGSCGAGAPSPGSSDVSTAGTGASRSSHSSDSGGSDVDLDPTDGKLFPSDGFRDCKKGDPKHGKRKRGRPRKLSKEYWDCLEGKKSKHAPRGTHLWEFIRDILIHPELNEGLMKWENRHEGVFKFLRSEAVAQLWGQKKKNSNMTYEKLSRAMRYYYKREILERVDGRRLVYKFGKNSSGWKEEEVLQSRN
# Outline: as §1
# CRX = CRX (Homo sapiens, UniProt O43186 1-299); details: protein: recombinant; tags: N-terminal GST; dsDNA, one strand shown
# Outline: as §1
# ETV1 = ETV1 (Homo sapiens, UniProt P50549 1-477); details: protein: recombinant; tags: N-terminal GST; dsDNA, one strand shown
# Outline: as §1
# SPIB, sequence (Q01892 whole entry): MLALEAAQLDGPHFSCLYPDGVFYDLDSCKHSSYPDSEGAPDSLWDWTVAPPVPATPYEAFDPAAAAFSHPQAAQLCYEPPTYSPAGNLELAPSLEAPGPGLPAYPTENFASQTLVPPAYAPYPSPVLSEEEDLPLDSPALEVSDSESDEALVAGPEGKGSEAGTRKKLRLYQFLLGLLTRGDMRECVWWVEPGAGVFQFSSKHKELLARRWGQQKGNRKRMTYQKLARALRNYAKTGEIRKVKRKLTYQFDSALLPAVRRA
# HSF1, sequence (Q00613 whole entry): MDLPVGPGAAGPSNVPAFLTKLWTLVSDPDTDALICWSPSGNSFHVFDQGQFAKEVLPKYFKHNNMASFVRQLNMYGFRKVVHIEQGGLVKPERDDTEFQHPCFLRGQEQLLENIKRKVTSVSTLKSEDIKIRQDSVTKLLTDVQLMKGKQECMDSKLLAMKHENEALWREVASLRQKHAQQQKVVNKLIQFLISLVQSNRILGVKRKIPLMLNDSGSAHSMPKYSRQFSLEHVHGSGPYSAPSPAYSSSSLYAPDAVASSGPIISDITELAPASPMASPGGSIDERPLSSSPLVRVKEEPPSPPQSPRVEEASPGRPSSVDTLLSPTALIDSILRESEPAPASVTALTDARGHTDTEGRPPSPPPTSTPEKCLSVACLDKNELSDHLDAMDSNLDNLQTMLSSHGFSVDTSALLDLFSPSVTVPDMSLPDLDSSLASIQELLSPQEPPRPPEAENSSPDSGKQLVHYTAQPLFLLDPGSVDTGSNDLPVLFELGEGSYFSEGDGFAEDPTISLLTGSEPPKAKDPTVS
# ETV1, sequence (P50549 whole entry): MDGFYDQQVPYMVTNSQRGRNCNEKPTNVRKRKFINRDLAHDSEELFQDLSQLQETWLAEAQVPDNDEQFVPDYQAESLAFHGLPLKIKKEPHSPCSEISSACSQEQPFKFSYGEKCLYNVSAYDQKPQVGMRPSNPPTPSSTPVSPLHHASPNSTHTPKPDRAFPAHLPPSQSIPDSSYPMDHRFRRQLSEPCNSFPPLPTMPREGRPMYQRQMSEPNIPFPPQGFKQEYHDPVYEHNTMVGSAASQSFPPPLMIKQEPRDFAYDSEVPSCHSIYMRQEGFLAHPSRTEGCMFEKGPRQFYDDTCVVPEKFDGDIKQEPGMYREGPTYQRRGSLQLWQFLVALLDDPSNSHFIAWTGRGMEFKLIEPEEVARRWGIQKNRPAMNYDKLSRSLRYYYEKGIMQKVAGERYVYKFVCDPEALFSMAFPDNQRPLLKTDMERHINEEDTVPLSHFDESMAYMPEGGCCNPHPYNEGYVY
# ELF1, sequence (P32519 whole entry): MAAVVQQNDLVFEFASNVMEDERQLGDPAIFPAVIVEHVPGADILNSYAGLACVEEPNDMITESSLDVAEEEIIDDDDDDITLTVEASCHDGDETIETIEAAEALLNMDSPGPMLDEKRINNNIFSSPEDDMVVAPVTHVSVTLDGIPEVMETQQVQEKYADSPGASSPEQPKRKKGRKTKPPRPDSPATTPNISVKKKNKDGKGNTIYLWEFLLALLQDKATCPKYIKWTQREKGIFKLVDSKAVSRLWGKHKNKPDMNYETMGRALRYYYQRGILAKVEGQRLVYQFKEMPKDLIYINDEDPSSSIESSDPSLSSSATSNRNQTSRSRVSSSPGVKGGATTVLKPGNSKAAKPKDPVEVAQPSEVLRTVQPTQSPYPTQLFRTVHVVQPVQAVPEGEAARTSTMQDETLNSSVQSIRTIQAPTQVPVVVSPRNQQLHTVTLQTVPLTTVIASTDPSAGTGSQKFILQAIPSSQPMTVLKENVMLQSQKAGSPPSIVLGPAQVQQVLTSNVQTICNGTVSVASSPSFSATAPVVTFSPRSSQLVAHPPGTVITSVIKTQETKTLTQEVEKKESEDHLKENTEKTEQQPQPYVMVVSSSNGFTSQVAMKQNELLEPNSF
# CRX, sequence (O43186 whole entry): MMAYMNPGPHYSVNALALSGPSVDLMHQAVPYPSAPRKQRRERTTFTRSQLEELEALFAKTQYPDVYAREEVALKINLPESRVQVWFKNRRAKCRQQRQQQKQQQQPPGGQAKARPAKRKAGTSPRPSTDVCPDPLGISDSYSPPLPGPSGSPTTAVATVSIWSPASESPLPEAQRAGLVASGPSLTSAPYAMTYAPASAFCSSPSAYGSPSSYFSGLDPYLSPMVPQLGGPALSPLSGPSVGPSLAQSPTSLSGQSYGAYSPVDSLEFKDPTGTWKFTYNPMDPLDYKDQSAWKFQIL
# ELF4, sequence (Q99607 whole entry): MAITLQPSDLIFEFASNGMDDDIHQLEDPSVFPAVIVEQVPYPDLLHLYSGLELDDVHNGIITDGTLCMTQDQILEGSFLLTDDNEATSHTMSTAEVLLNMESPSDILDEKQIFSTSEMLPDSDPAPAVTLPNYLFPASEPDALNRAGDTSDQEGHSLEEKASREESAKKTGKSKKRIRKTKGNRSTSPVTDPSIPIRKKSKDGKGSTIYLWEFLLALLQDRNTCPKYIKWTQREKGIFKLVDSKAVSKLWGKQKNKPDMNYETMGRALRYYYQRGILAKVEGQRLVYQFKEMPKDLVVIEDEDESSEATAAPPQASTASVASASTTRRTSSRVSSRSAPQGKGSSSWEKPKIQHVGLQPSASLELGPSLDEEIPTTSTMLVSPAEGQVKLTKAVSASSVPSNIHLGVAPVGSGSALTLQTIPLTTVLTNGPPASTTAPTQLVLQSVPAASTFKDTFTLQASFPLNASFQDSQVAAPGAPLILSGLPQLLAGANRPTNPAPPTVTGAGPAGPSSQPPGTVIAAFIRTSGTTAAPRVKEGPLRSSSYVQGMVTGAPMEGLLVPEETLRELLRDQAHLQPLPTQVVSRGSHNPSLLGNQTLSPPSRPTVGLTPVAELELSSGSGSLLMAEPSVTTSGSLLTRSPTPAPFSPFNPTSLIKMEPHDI
# ETV5, sequence (P41161 whole entry): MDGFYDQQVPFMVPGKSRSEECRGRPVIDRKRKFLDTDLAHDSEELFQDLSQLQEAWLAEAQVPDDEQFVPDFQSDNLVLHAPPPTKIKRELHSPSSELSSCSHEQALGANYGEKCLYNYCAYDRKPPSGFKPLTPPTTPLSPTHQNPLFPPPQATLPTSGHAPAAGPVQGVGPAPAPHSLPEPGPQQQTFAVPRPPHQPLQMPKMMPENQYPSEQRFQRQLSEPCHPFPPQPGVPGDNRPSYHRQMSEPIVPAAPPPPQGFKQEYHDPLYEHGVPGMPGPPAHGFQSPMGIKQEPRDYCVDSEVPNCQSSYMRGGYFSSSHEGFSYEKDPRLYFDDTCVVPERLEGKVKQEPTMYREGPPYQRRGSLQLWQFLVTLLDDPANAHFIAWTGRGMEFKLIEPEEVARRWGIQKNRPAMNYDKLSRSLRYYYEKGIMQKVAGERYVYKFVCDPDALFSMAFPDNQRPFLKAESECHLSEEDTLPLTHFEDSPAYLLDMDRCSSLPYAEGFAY
sequence,measurement,setting,value
TATCTT,binding signal,FLI1,"1.46 fold enrichment (6-mer frequency, TF over GST control)"
same,binding signal,ELK1,"1.31 fold enrichment (6-mer frequency, TF over GST control)"
same,binding signal,GABPA,"1.38 fold enrichment (6-mer frequency, TF over GST control)"
same,binding signal,ERG,"1.26 fold enrichment (6-mer frequency, TF over GST control)"
same,binding signal,ELF1,"1.36 fold enrichment (6-mer frequency, TF over GST control)"
same,binding signal,EHF,"1.3 fold enrichment (6-mer frequency, TF over GST control)"
same,binding signal,SPI1,"1.3 fold enrichment (6-mer frequency, TF over GST control)"
same,binding signal,SPIB,"1.28 fold enrichment (6-mer frequency, TF over GST control)"
same,binding signal,ELK3,"1.24 fold enrichment (6-mer frequency, TF over GST control)"
same,binding signal,FEV,"1.33 fold enrichment (6-mer frequency, TF over GST control)"
same,binding signal,ETV5,"1.22 fold enrichment (6-mer frequency, TF over GST control)"
same,binding signal,HSF1,"1.48 fold enrichment (6-mer frequency, TF over GST control)"
same,binding signal,SPIC,"1.27 fold enrichment (6-mer frequency, TF over GST control)"
same,binding signal,ELF4,"1.24 fold enrichment (6-mer frequency, TF over GST control)"
same,binding signal,ELK4,"1.38 fold enrichment (6-mer frequency, TF over GST control)"
same,binding signal,ETV2,"1.53 fold enrichment (6-mer frequency, TF over GST control)"
same,binding signal,ELF3,"1.34 fold enrichment (6-mer frequency, TF over GST control)"
same,binding signal,CRX,"1.91 fold enrichment (6-mer frequency, TF over GST control)"
same,binding signal,ETV1,"1.22 fold enrichment (6-mer frequency, TF over GST control)"
